From PubChem BioAssay
Values without a mark were called inactive. For part of these data: Measured potencies and affinities stand elsewhere. Active and inactive are the calls of the source. Unless noted, how the calls were made is not given here.

Tests used:
[1] = antimalarial activity against Dd2 strain (AID 2302;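 active means growth inhibition above 50% at the single 2 µM test dose, taken to imply half-maximal potency below 2 µM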;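 further: 0% = DMSO untreated growth and 100% = chloroquine plus artemisinin killed control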); details: P. falciparum Dd2 in RBCs, LDH growth readout, 72 h; at 2 µM; hits give high values
[2] = human hepatoma cell viability loss – ATP luminescence, cytotoxicity control for P. falciparum antimalarial project, primary screen (AID 2303;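 active means inhibition above 50%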;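 further: 0% = DMSO wells and 100% = digitonin-killed cells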); details: HepG2 viability, 24-48 h, at 10 µM, hits give high values
[3] = target: L-lactate dehydrogenase (Plasmodium falciparum (isolate CDC / Honduras)) (UniProt Q27743); assay: PfLDH activity inhibition – cell lysate, 3D7 strain, counter-screen for P. falciparum growth inhibition project (AID 2304);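 further: 0% = vehicle and 100% = reference inhibitor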; details: P. falciparum 3D7 crude extract, LDH APAD/NBT absorbance; at 2 µM; hits give high values
[4] = inhibition of 3D7 malaria parasite growth – strain 3D7 (AID 2306);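 further: 0% = DMSO wells and 100% = chloroquine plus artemisinin control wells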; details: P. falciparum 3D7 erythrocytic growth, LDH absorbance, 72 h; at 2 µM; hits give high values
[5] = target: Plasmodium falciparum protein kinase 6 (PK6, PF3D7_1337100) (UniProt Q8IDW1); assay: PfPK6 kinase inhibitors, biochemical, TCAMS library (AID 1159586); details: recombinant PfPK6, Kinase-Glo ATP depletion luminescence
[6] = target: Protein kinase 7 (PK7), Plasmodium falciparum 3D7 (PF3D7_0213400) (UniProt Q7YTF7); assay: inhibition of Plasmodium PK7 catalytic activity – biochemical, TCAMS antimalarial set, Kinase-Glo luminescence (AID 1159587); details: recombinant PfPK7, Kinase-Glo ATP depletion luminescence
[7] = target: Calcium-dependent protein kinase 4 (Plasmodium falciparum (isolate 3D7)) (UniProt Q8IBS5); assay: PfCDPK4 kinase inhibitors, biochemical, TCAMS library (AID 1159588; cut-off not given, nearly all actives have IC50 up to about 0.91 µM); details: recombinant PfCDPK4, Kinase-Glo ATP depletion luminescence
Sequence of Calcium-dependent protein kinase 4 (Plasmodium falciparum (isolate 3D7)) (Q8IBS5 whole entry, looked up): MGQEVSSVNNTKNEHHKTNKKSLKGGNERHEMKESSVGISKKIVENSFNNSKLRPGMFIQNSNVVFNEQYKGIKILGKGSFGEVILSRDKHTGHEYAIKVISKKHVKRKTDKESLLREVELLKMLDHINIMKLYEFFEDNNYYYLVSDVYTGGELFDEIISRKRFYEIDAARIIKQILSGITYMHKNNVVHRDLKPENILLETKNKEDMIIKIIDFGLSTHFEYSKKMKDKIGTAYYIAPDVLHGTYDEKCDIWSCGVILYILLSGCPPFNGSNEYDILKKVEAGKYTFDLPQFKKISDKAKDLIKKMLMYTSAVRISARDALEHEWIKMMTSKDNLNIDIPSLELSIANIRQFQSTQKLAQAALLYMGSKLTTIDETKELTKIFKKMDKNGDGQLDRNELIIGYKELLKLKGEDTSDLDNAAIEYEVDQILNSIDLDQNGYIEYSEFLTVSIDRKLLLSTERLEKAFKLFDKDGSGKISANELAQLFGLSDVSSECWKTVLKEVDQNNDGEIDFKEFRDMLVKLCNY

Sequence of L-lactate dehydrogenase (Plasmodium falciparum (isolate CDC / Honduras)) (Q27743 whole entry, looked up): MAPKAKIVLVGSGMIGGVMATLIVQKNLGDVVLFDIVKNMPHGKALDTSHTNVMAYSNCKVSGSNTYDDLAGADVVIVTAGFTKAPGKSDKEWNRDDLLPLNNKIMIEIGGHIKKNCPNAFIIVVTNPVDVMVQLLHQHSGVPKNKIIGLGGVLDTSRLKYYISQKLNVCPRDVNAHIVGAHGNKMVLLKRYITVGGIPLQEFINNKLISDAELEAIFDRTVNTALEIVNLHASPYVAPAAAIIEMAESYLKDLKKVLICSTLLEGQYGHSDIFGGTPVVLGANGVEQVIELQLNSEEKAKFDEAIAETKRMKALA
Sequence of Plasmodium falciparum protein kinase 6 (PK6, PF3D7_1337100) (Q8IDW1 1-305): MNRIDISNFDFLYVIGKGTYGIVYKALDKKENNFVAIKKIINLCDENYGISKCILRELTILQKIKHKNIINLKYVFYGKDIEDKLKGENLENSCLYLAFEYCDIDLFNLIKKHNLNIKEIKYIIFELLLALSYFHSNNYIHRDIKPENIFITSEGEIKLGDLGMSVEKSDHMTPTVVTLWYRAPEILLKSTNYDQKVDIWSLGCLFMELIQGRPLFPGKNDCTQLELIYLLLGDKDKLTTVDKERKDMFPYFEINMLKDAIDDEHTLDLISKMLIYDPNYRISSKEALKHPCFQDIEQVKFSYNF
Sequence of Protein kinase 7 (PK7), Plasmodium falciparum 3D7 (PF3D7_0213400) (Q7YTF7 1-343): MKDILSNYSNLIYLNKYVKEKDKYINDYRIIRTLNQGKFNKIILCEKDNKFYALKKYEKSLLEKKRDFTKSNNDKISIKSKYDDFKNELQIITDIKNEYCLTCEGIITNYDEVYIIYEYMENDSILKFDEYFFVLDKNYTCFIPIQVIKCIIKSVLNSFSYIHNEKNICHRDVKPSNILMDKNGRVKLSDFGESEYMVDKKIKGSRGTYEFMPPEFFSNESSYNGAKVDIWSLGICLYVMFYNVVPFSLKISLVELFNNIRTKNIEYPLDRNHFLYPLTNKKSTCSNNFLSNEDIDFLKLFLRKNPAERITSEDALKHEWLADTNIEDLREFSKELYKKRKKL

SMILES	growth inhibition [1]	inhibition [2]	inhibition [3] [%]	growth inhibition [4]	outcome [5]	outcome [6]	outcome [7]
CN1CCN(c2ccc(Nc3ncc(Cl)c(Nc4cccnc4C(N)=O)n3)cc2)CC1	97% (active)	99% (active)	-1	95% (active)	inactive	inactive	inactive
CS(=O)(=O)Nc1cccc(-c2cnc3[nH]cc(-c4cccc(CN)c4)c3c2)c1	82% (active)	25%	-2	96% (active)	inactive	inactive	inactive
CC(C)(CNC(=O)[C@@H]1CCCCN1)c1nc(-c2ccc(Cl)c(O)c2)c(-c2ccncc2)[nH]1	96% (active)	-8%	-10	97% (active)	inactive	inactive	inactive
Nc1ncc(-c2cn[nH]c2)cc1-c1nc2ncc(Cl)cc2[nH]1	70% (active)	40%	1	100% (active)	inactive	inactive	inactive
O=C(NCCCN1CCOCC1)c1cccc(Nc2nccc(Nc3ccc(Oc4ccccc4)cc3)n2)c1	22%	34%	-9	98% (active)	inactive	inactive	inactive
O=c1[nH]ccc2nc(N[C@@H]3CCNC3)nc(Nc3ccc4c(c3)S(=O)(=O)CC4)c12	99% (active)	-4%	-2	100% (active)	inactive	inactive	inactive
CN(C)CCNCc1ccc(-c2ccc3c(Nc4ccc(Cl)cc4F)ccnc3c2)o1	100% (active)	14%	-4	99% (active)	inactive	inactive	inactive
CC(C)(CNCc1ccc(OC(F)(F)F)cc1)c1nc(-c2ccc(Cl)c(O)c2)c(-c2ccncc2)[nH]1	99% (active)	38%	-2	102% (active)	inactive	inactive	inactive
CCCN1CCN(CCNC(=O)c2cccc(Nc3nccc(Nc4ccc(Oc5ccccc5)cc4)n3)c2)CC1	96% (active)	56% (active)	-7	99% (active)	inactive	inactive	inactive
CC(C)(CNCc1ccc(C(F)(F)F)cc1)c1nc(-c2ccc(Cl)c(O)c2)c(-c2ccnc(N)n2)[nH]1	37%	32%	-2	101% (active)	inactive	inactive	inactive
CCOC(=O)c1cccc(NC(=O)Nc2cccc(-c3ncc(OCCCN)c4c3nc(-c3nonc3N)n4CC)c2)c1	98% (active)	16%	2	100% (active)	inactive	inactive	inactive
Cc1nnc(-c2cccc(Nc3ccnc4cc(-c5nccs5)ccc34)c2)o1	89% (active)	38%	-2	95% (active)	inactive	inactive	inactive
c1ccc(Oc2ccc(Nc3ccnc4cc(-c5ccc(CNCCN6CCOCC6)o5)ccc34)cc2)cc1	99% (active)	20%	-3	99% (active)	inactive	inactive	inactive
NCCCOc1cnc(-c2ccccc2)c2nc(-c3nonc3N)n(CCc3ccccc3)c12	86% (active)	56% (active)	-4	93% (active)	inactive	inactive	inactive
CC(C)(CNCc1ccc(Cl)cc1)c1nc(-c2ccc(Cl)c(O)c2)c(-c2ccncc2)[nH]1	98% (active)	86% (active)	5	101% (active)	inactive	inactive	inactive
CC(C)(CNCc1ccc(F)c(F)c1)c1nc(-c2ccc(Cl)c(O)c2)c(-c2ccncc2)[nH]1	89% (active)	74% (active)	2	102% (active)	inactive	inactive	inactive
CN1CCC=C(C(=O)NCC(C)(C)c2nc(-c3ccc(Cl)c(O)c3)c(-c3ccncc3)[nH]2)C1	96% (active)	39%	-1	96% (active)	inactive	inactive	inactive
COc1ccc(Nc2ncc3c(-c4cccc(NC(=O)Cc5cccc(O)c5)c4)c[nH]c3n2)cc1OC	96% (active)	44%	-6	101% (active)	inactive	inactive	inactive
CC(C)(CNC(=O)C1CCN(Cc2ccc(Cl)cc2)CC1)c1nc(-c2ccc(Cl)c(O)c2)c(-c2ccncc2)[nH]1	83% (active)	36%	-6	100% (active)	inactive	inactive	inactive
CN(C)CCNCc1nc(-c2ccc3c(Nc4ccc(Oc5ccccc5)cc4)ccnc3c2)cs1	100% (active)	8%	6	101% (active)	inactive	inactive	inactive
O=C(NCCN1CCCCC1)c1ccc(Nc2nccc(Nc3ccc(Oc4ccccc4)cc3)n2)cc1	91% (active)	58% (active)	-2	101% (active)	inactive	inactive	inactive

SMILES	growth inhibition [1]	inhibition [2]	inhibition [3] [%]	growth inhibition [4]	outcome [5]	outcome [6]	outcome [7]
Cc1nc(-c2cccc(Nc3ccnc4cc(-c5nccs5)ccc34)c2)no1	90% (active)	37%	-2	99% (active)	inactive	inactive	inactive
O=C(NCCCN1CCCCC1)c1cccc(Nc2nccc(Nc3ccc(Oc4ccccc4)cc3)n2)c1	12%	47%	2	96% (active)	inactive	inactive	inactive
Fc1cc(Cl)ccc1Nc1ccnc2cc(-c3ccc(CNCCN4CCOCC4)o3)ccc12	100% (active)	13%	-2	101% (active)	inactive	inactive	inactive
Nc1ncc(-c2cn[nH]c2)cc1-c1nc2ccc(F)cc2[nH]1	53% (active)	38%	-3	101% (active)	inactive	inactive	inactive
CC(=O)Nc1cccc(Nc2nccc(Nc3ccc(Oc4ccccc4)cc3)n2)c1	99% (active)	15%	-6	101% (active)	inactive	inactive	inactive
Oc1cccc(-c2cnc3ccc(NCc4ccc(F)cc4)nn23)c1	66% (active)	-5%	2	91% (active)	inactive	inactive	inactive
CC(C)(CNC(=O)C1CCN(Cc2ccoc2)CC1)c1nc(-c2ccc(Cl)c(O)c2)c(-c2ccncc2)[nH]1	66% (active)	-12%	-2	93% (active)	inactive	inactive	inactive
O=C(NC1CC1)c1ccc(Nc2nccc(-c3c(-c4cccc(NC(=O)c5c(F)cccc5F)c4)nn4ccccc34)n2)cc1	96% (active)	84% (active)	-1	94% (active)	inactive	inactive	inactive
COCCNCc1ncsc1-c1ccc2c(Nc3cc(O)c(Cl)cc3F)ccnc2c1	92% (active)	0%	-5	101% (active)	inactive	inactive	inactive
COCCNCc1cccc(-c2ccc3c(Nc4ccc(Oc5ccccc5)cc4)ccnc3c2)c1	99% (active)	25%	2	101% (active)	inactive	inactive	inactive
CN1CCN(Cc2ccc(-c3ccc4c(Nc5ccc(Cl)cc5F)ccnc4c3)o2)CC1	100% (active)	47%	-3	102% (active)	inactive	inactive	inactive
CC(C)(CNC(=O)C1CCN(CCOc2ccc(F)c(F)c2)CC1)c1nc(-c2ccc(Cl)c(O)c2)c(-c2ccncc2)[nH]1	19%	41%	-1	101% (active)	inactive	inactive	inactive
NCC(NC(=O)c1ccc(-c2c[nH]c3ncccc23)s1)c1ccccc1 (stereo not drawn)	87% (active)	52% (active)	0	95% (active)	inactive	inactive	–
CS(=O)(=O)c1cccc(-c2cnc3[nH]cc(-c4cccc(CCN)c4)c3c2)c1	74% (active)	-12%	-5	99% (active)	inactive	inactive	inactive
NS(=O)(=O)c1cccc(Nc2nccc(-c3c(-c4cccc(NC(=O)c5c(F)cccc5F)c4)nn4ccccc34)n2)c1	97% (active)	81% (active)	2	98% (active)	inactive	inactive	–
O=C(Nc1cccc(-c2nn3ncccc3c2-c2ccnc(Nc3ccccc3)n2)c1)c1c(F)cccc1F	96% (active)	51% (active)	0	98% (active)	inactive	inactive	–
O=C(Nc1cccc(-c2nn3ccccc3c2-c2ccnc(Nc3ccc(C(=O)N4CCOCC4)cc3)n2)c1)c1c(F)cccc1F	97% (active)	72% (active)	4	99% (active)	inactive	inactive	–
CCn1c(-c2nonc2N)nc2c(-c3cccc(NC(=O)NC45CC6CC(CC(C6)C4)C5)c3)ncc(OCCCN)c21	63% (active)	100% (active)	-2	94% (active)	inactive	inactive	–
CCn1c(-c2nonc2N)nc2c(-c3cccc(Cl)c3)ncc(OCCCNCCc3cnc[nH]3)c21	98% (active)	16%	-3	101% (active)	inactive	inactive	–
O=C(NCCN1CCCCC1)c1cccc(Nc2nccc(Nc3ccc(Oc4ccccc4)cc3)n2)c1	86% (active)	50% (active)	-2	99% (active)	inactive	inactive	inactive
CN(C)Cc1ccc(-c2ccc3c(Nc4ccc(Oc5ccccn5)cc4)ccnc3c2)o1	100% (active)	18%	1	101% (active)	inactive	inactive	inactive
